Activation (fluorescence interference) data for 58 molecules are collected here from PubChem BioAssay AID602387 (Sanford-Burnham Center for Chemical Genomics, 2012).

About 30 (1%) of roughly 2,300 compounds were called active.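 How the source made its calls: active means activation of at least 30% at 10 µM; inactive means the rest.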 The list is a sample of the results.

The test is described as follows: beacon detection-step fluorescence artefacts – biochemical, fluorescent molecular beacon, single concentration, artefact control for DNMT1 inhibitor project, confirmation (AID 602387).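 Further: DNMT1 catalytic domain with a HinP1I cleavage step and a FAM/dabcyl DNA beacon.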 Particulars: DNMT1 molecular beacon spectral interference counterscreen, fluorescence 485/520; at 10 µM; stronger effect = higher value.
For `CCOC(=O)c1cccc(NC(=O)C2CCCN(S(=O)(=O)c3cnc[nH]3)C2)c1` (stereo not drawn), the activation (fluorescence interference) is 2.94% (inactive).

With `COc1ccc(NC(=O)CN(C)C(=O)c2cc(C3CC3)nn2-c2ccccc2)cc1`, the activation (fluorescence interference) is 0.09% (inactive).

On to `COc1ccc2sc(-c3ccc(S(C)(=O)=O)cc3)c(-c3ccc(C(N)=O)cc3)c2c1`, for which the activation (fluorescence interference) is 4.53% (inactive).

Regarding `Cc1ccc(N=C2NC(=O)/C(=C/C=C/c3ccco3)S2)cc1C`, the activation (fluorescence interference) was -1.63% (inactive).

Regarding `NC(CSC(c1ccccc1)(c1ccccc1)c1ccc(-c2ccccc2)cc1)C(=O)O` (stereo not drawn), the activation (fluorescence interference) is 5.09% (inactive).

For the molecule `c1coc(-c2nc3nc4ccccc4n3nc2-c2ccco2)c1`, the activation (fluorescence interference) is 0.5% (inactive).

With `O=c1[nH]c(/C=C/c2cccc(Br)c2)nc2ccccc12`, the activation (fluorescence interference) is -5.42% (inactive).

On to `CCc1nn(-c2cc(Oc3cccc4ccccc34)nc(-c3ccccc3)n2)c(N)c1C#N`, for which the activation (fluorescence interference) was 1.42% (inactive).

Take `COc1ccc(Br)cc1/C=N/Nc1ccc(S(=O)(=O)Nc2ccccc2C(=O)O)cc1[N+](=O)[O-]`: the activation (fluorescence interference) is -9.44% (inactive).

For `CC(=O)c1ccc(NC(=O)c2ccc3c(Cl)c4c(nc3c2)CCCC4)cc1`, the activation (fluorescence interference) is -4.05% (inactive).

For `CCOC(=O)C(NC(=O)CC(C)C)(Nc1sc2c(c1C(N)=O)CCCC2)C(F)(F)F` (stereo not drawn), the activation (fluorescence interference) is 6.15% (inactive).

Turning to `C=C(C)C(=O)Nc1cccc(C2=NOC3(C2)C[C@H](C(N)=O)N(C(=O)C(c2ccccc2)c2ccccc2)C3)c1` (stereo partly drawn), the activation (fluorescence interference) was -0.25% (inactive).

As for `O=C(COC(=O)/C=C/c1cn(-c2ccccc2)nc1-c1cccnc1)Nc1ccc(Cl)cc1Cl`, the activation (fluorescence interference) is -2.13% (inactive).

On to `CCOC(=O)N1CC=C2C(C#N)=C(N)C(C#N)(C#N)[C@H](c3cccs3)[C@H]2C1`, for which the activation (fluorescence interference) is 9.6% (inactive).

With `CCCCCCc1cc2cc(-c3nnc(-c4ccccc4)o3)c(=O)oc2cc1O`, the activation (fluorescence interference) was -8.15% (inactive).

With `COc1ccc(C(=O)/C=C/c2ccc(-c3ccccc3)cc2)cc1CSCC(=O)O`, the activation (fluorescence interference) was -0.97% (inactive).

`O=C(CCS(=O)(=O)c1ccc(Br)cc1)NCCc1ccc(Cl)cc1`: the activation (fluorescence interference) is 1.71% (inactive).

Take `C/C(=N\Nc1ccc(S(N)(=O)=O)cc1[N+](=O)[O-])c1cccs1`: the activation (fluorescence interference) was 0.04% (inactive).

Take `CCc1ccc(NC(=O)CS(=O)CC(=O)NCCCc2ccccc2)cc1` (stereo not drawn): the activation (fluorescence interference) is 2.85% (inactive).

For the molecule `Cc1cc(O)c(C(=O)/C=C/c2c(F)c(F)c(F)c(F)c2F)c(=O)o1`, the activation (fluorescence interference) was 6.03% (inactive).

For the molecule `Cc1ccc2[nH]c(=O)c(-c3nc4c(C)cccn4c3NCc3ccco3)cc2c1`, the activation (fluorescence interference) is -3.31% (inactive).

In the case of `O=C(Nc1nc(-c2ccco2)c(-c2ccco2)s1)c1ccco1`, the activation (fluorescence interference) was 6.11% (inactive).

Turning to `CCCCNC(=O)CCn1c(=O)c2ccccc2n(Cc2cc(C)ccc2C)c1=O`, the activation (fluorescence interference) is 1.75% (inactive).

Turning to `CC(C)(C)NC(=O)CSC(=Nc1ccccc1F)NC#N`, the activation (fluorescence interference) is 8.71% (inactive).

For the molecule `O=C(Nc1cccc(-c2nc3ccccc3[nH]2)c1)c1ccc(C(=O)Nc2cccc(-c3nc4ccccc4[nH]3)c2)cc1`, the activation (fluorescence interference) is -6.94% (inactive).

For `O=C(COC(=O)c1ccc(F)cc1F)Nc1ncccn1`, the activation (fluorescence interference) is 3.67% (inactive).

As to `Cc1ccc(/C=C/C(=O)Nc2ccc([N+](=O)[O-])c(NC(=O)/C=C/c3ccc(C)o3)c2)o1`, the activation (fluorescence interference) is -0.1% (inactive).

Take `Cc1ccc(C(=O)NNC(=O)c2cc3cc4ccccc4nc3s2)cc1`: the activation (fluorescence interference) is 4.21% (inactive).

With `Nc1cc2c(cc1Br)-c1ccc(F)cc1C2=O`, the activation (fluorescence interference) was -1.05% (inactive).

With `COc1ccc(CC(=O)Nc2ccc(-c3nnc(-c4ccc(C)cc4)o3)cc2)cc1`, the activation (fluorescence interference) was -5.84% (inactive).

`Cc1ccccc1NC(=O)CN1C(=O)N/C(=C\c2cccn2-c2cccc(C(=O)O)c2)C1=O`: the activation (fluorescence interference) was -2.61% (inactive).

`CC1(C(=O)NS(=O)(=O)c2ccccc2)CCN1C(=O)C/C=C/c1ccccc1` (stereo not drawn): the activation (fluorescence interference) was -0.14% (inactive).

On to `CC(C)(C)N(Cc1ccccc1)C(=O)c1ccncc1`, for which the activation (fluorescence interference) was 4.75% (inactive).

Turning to `NC1=CC(=O)C(=O)c2cccnc21`, the activation (fluorescence interference) was 34.8% (active).

As to `C=CCn1c(=NC(=O)c2ccc(S(=O)(=O)N3CCCC3)cc2)sc2cc(NC(C)=O)ccc21`, the activation (fluorescence interference) is -2.75% (inactive).

Regarding `COc1ccc(Cl)cc1NC(=O)CCS(=O)(=O)c1ccc(Br)cc1`, the activation (fluorescence interference) is 3.16% (inactive).

As for `CCN1CCN(Cc2nc3c(c(=O)n(C)c(=O)n3C)n2CC(=O)c2ccccc2)CC1`, the activation (fluorescence interference) was 2.13% (inactive).

Regarding `C=CC1=C(C(=O)O)N2C(=O)[C@@H](NC(=O)/C(=N\OCC(=O)O)c3csc(N)n3)[C@H]2SC1`, the activation (fluorescence interference) was 7.32% (inactive).

As to `COc1ccc(C(=O)OCC(=O)Nc2cccc(C(C)=O)c2)cc1OC`, the activation (fluorescence interference) was 8.78% (inactive).

`COc1ccc(NC(=O)CCn2ccnc2)c(OC)c1`: the activation (fluorescence interference) is 5.11% (inactive).

For the molecule `O=C(COc1ccc([N+](=O)[O-])cc1)Nc1ccc(N2CCCC2)cc1`, the activation (fluorescence interference) is 4.14% (inactive).

In the case of `Oc1c(C(c2ccco2)N2CCC3(CC2)OCCO3)sc2ncnn12` (stereo not drawn), the activation (fluorescence interference) is 3.04% (inactive).

For the molecule `Cc1nnc(N/N=C/c2cccs2)[nH]c1=O`, the activation (fluorescence interference) was 1.29% (inactive).

Consider `N#Cc1ccccc1CN1C(=O)S/C(=C/c2cccn2-c2cccc(C(=O)O)c2)C1=O`, for which the activation (fluorescence interference) is 1.4% (inactive).

As for `Cc1ccc(CNC(=O)CSc2nnc3c(n2)[nH]c2ccc(F)cc23)cc1`, the activation (fluorescence interference) is 3.05% (inactive).

For the molecule `O=C(Nc1cccc(F)c1)c1cc(-c2ccco2)nc2ccccc12`, the activation (fluorescence interference) is 3.89% (inactive).

`CCOc1cc(NC(=O)c2ccco2)c(OCC)cc1NC(=O)COc1ccccc1`: the activation (fluorescence interference) is -8.28% (inactive).

Regarding `Cc1ccc2cc(C)c(N3CCC(C)CC3)nc2c1`, the activation (fluorescence interference) is 2.52% (inactive).

As for `NNc1cccc(C=Cc2ccccc2)cc1=O`, the activation (fluorescence interference) was -0.89% (inactive).

With `CN(C)/C=C(/C(=O)c1ccc(Cl)cc1)S(=O)(=O)c1ccccc1`, the activation (fluorescence interference) is 1.79% (inactive).

Turning to `COc1ccc2[nH]c(=O)c(-c3noc(-c4ccc(F)cc4)n3)cc2c1`, the activation (fluorescence interference) was -3.37% (inactive).

Regarding `COc1ccc(OC)c(NC(=O)c2cc(-c3cc(F)ccc3OCC3CCCO3)n[nH]2)c1` (stereo not drawn), the activation (fluorescence interference) is 7.7% (inactive).

For the molecule `O=C(CN1CCCSc2ccccc21)N1CCN(S(=O)(=O)c2cccc(F)c2)CC1`, the activation (fluorescence interference) was 2.83% (inactive).

For `Cc1onc(-c2ccccc2)c1C(=O)Nc1ccccc1C#N`, the activation (fluorescence interference) was 3.12% (inactive).

`COc1cccc(C(=O)Nc2ccc(N3CCCC3)cc2)c1`: the activation (fluorescence interference) was 5.04% (inactive).

Turning to `CCN1C(=O)c2cccc3c(N)ccc1c23`, the activation (fluorescence interference) was 6.17% (inactive).

Consider `COc1ccc2c(c1)c(=O)c(C(=O)c1ccc(Cl)cc1)cn2CC(=O)Nc1ccc(F)cc1`, for which the activation (fluorescence interference) is -1.8% (inactive).

In the case of `O=C(CCNC(=O)c1ccccc1)NN=Cc1ccc(Br)o1`, the activation (fluorescence interference) is 2.53% (inactive).
